Screening results (PubChem)
Giardia kill: Giardia lamblia killing; Giardia lamblia trophozoite viability; activity change, % at 7.66 µM, hits read low; hit rate 0.15% among 340,000; AID 540267; in the data active means activity change below about -80%; inconclusive means between about -30% and that limit;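 further: parasites exposed to compound for two days anaerobically before the ATP read; on the % scale 0 is the no-effect control and ±100 the full control effect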
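Viability, read as ATP luminescence: trophozoites at 100 cells/well, compound added, 48 hrs anaerobic at 37 deg C, then 15-30 min room-temperature development before reading.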
ERG Ets-DNA blk: inhibitors of human ERG Ets domain-DNA interaction | P11308 | fluorescence polarization, His-ERG Ets domain / labelled DNA | Potency, µM (series often up to 76.9 µM), without a hit: at the top dose FP activity, negative = inhibition, most hits filed as inhibitors | hit rate 0.028% among 370,000 | AID 624246; active means well fitted inhibition curve with a large enough effect in the polarisation, with a control signal flat; inconclusive means small, poorly fitted or top-dose-only effect, or effect the other way, or a change in a side signal; inactive means no such curve, though single readings can be large or run the other way; the % refers to the polarisation;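 further: polarization taken with two DNA probes labelled with fluorescein and Texas red; potency means the concentration at half of the fitted maximal effect; % of control where 0% means no effect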
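His-tagged ERG Ets domain (1 uM in the protein solution; 300mM KCl, 50mM Tris-HCl, 1mM EDTA, 1mM DTT, pH 7.5) received compound, then a probe mix of 5 nM fluorescein-DNA and 100nM Texas-615-DNA. Fluorescence polarization was read for both dyes.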
Gal4-VP16 FLuc: counter-screen for ROR gamma inhibitors: Gal4-VP16 reporter; hit rate 3.5% among 310,000; Drosophila S2 Gal4-VP16 UAS-luciferase, luminescence, 20 h; AID 2546; Potency, µM (series often up to 53.6 µM), without a hit: at the top dose activity, negative = inhibition, usual class: inhibitors;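 further: Gal4-VP16 expression switched on by copper sulfate through the metallothionein promoter; potency means the concentration at half of the fitted maximal effect; on the % scale 0 is the no-effect control and ±100 the full control effect; nearly all actives have a fitted effect of over 50% in size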
RORgamma inh: blocks mouse ROR gamma transcriptional activity | P51450 | Drosophila S2 Gal4-RORgamma UAS-luciferase reporter, 20 h | Potency, µM (titrated, usually from 53.6 µM), without a hit: top-dose activity change, negative = inhibition, hits mostly inhibitors | hit rate 5.4% among 310,000; further: potency means the concentration at half of the fitted maximal effect; on the % scale 0 is the no-effect control and ±100 the full control effect; nearly all actives have a fitted effect of over 60% in size
Target sequence (P51450 whole entry, looked up, the tested form may be a part): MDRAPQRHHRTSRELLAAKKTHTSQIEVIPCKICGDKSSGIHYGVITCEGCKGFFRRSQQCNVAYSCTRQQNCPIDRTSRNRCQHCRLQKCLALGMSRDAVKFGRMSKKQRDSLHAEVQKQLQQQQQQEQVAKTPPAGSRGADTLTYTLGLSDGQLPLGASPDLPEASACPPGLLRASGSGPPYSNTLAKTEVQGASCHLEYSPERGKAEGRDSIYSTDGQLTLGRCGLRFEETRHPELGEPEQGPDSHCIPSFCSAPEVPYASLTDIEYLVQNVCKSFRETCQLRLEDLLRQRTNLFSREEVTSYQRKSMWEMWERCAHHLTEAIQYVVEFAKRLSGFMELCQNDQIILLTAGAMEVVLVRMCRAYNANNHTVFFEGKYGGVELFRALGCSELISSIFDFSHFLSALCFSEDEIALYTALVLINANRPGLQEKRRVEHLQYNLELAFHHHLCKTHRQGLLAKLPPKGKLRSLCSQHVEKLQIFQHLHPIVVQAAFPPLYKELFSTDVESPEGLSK
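Schneider cells (Drosophila), stable Gal4 DBD–ROR gamma + UAS-luc; 1 hr cmpd preincubation; Cu2+ induction 700 uM final; 20 hr ambient; luminescence.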
a7 integrin act: integrin-mediated muscular dystrophy alleviation activation. alpha7betagal myoblasts, beta-gal FDG fluorescence, 48 h. Potency, µM (titrated, usually from 38.3 µM), without a hit: at the highest dose activation, usual class: activators. hit rate 0.064% among 350,000;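 further: potency means the concentration at half of the fitted maximal effect; 100% = response of the positive control SU9516; nearly all actives have a fitted effect of over 60% in size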
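alpha7betagal+/- myoblasts (passage 13, 250/well) treated 48 h at 37C with compounds at 1:260 dilution of DMSO stock. Lysed, then beta-galactosidase activity read as FDG fluorescence (ex 480/em 540) after 30 min, with pre-read for autofluorescence.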
* marks the source's active call; other numbers are inactive results; ? = inconclusive; nt = no result given; ! = not active in a repeat; [ ] = another dose, or the depositor's remark. Only a selection was taken, and hits are over-represented in it overall. Unless noted, the call rests on the fitted dose curve; in most records, active means well fitted curve in the direction sought with a large enough effect; inconclusive means small, poorly fitted or top-dose-only effect, or another doubt; inactive means no such curve, though single readings can be large; an effect the other way counts as inactive or inconclusive.

SMILES	Giardia kill	ERG Ets-DNA blk	Gal4-VP16 FLuc	RORgamma inh	a7 integrin act
COc1ccc(-n2c(-c3ccccc3)nc(=S)c3c2CCCC3)cc1	-9	0%	?	14µM*	-13%
CCc1ccc(NC(=S)NC2CC3CCCC(C2)N3Cc2cccs2)cc1 (stereo not drawn)	-14	nt	13µM*	2µM*	-37%
COc1cc(Cl)cc(/C=C/c2ccc3cccc(O)c3n2)c1OC	-6	-1%	-10%	5µM*	-14%
COc1ccc(NC(=O)CSc2nnc3scc(-c4ccc(Cl)cc4)n23)cc1	nt	15%	nt	nt	nt
Cc1cc(/C=C\c2ccccc2)nc2ccccc12	-4	-8%	-7%	11µM*	-48%
CC(C)(C)OC(=O)NC(Cc1ccccc1)C(O)c1ccco1 (stereo not drawn)	4	nt	-6%	17%	nt
COc1ccc(S(=O)(=O)N(CC(=O)N(C)Cc2ccccc2)c2ccc(Cl)cc2)cc1	nt	4%	nt	nt	nt
CCOc1ccc(NC(=O)CCCN2C(=S)NC(C)(C)CC2C)cc1 (stereo not drawn)	-4	-6%	?	?	11%
CCCN1C(=S)c2ccccc2C1c1ccccc1 (stereo not drawn)	-13	3%	-1%	10µM*	16%
O=S(=O)(Nc1ccc2c(c1)OCCO2)c1c(F)cccc1F	5	-7%	1%	12%	-2%
CCC(=O)O[C@@]1(C(=O)CCl)C(C)CC2C3CCC4=CC(=O)C=C[C@@]4(C)[C@]3(F)C(O)C[C@]21C (stereo partly drawn)	nt	nt	-18%	?	nt
COc1ccccc1C/C(N)=N/OC(=O)/C=C/c1ccccc1	-2	3%	-26%	5.6µM*	1%
COc1cc(/C=N/NC(=S)Nc2cccc(S(=O)(=O)N(C)C)c2)cc(OC)c1O	8	nt	2.8µM*	3.2µM*	2%
O=C(Nc1ccc(N2CCOCC2)nc1N1CCOCC1)c1cccc(C(F)(F)F)c1	-20	7%	9%	25%	-8%
Cc1ccc(NC(=O)c2nnn(-c3ccc4c(c3)OCCO4)c2N)cc1	-16	10%	3%	-23%	24%
COc1cc(/C=N/NC(=S)NC(C)C)ccc1OCC(=O)Nc1c(C)cc(C)cc1C	13	0%	0.5µM*	0.71µM*	-7%
COc1ccc2c(c1-c1c3c(cc(Br)c1OC)CCCC3)CCCC2	nt	nt	-3%	-4%	nt
Cc1cc(N2CCOCC2)nc2ccc(NC(=S)NCc3ccc4c(c3)OCO4)cc12	8	-6%	?	22µM*	10µM*
COc1cccc2c1C(=O)c1c(O)c3c(c(O)c1C2=O)CC(O)(C(C)=O)CC3OC1CC(N(C)C)C(O)C(C)O1 (stereo not drawn)	-18	1µM*	nt	nt	?
CC(=O)/C(=C/c1ccccc1)C(=O)Nc1ccccc1C	-5	-1%	?	?	-2%
COC(=O)C1=C[C@@H](C(=O)OC)[C@@H]2C3=C(C(=O)C2(C)C)[C@H](C)n2c(=O)n(C)c(=O)n2[C@@H]3C1	0	nt	-7%	-1%	nt
CC(C)c1nc(=S)n(-c2ccccc2)[nH]1	-12	-2%	?	5.6µM*	0%
CCOc1ccccc1Nc1nc(N)nc(CN(C)C2CCCCC2)n1	-7	8%	-9%	11µM*	-31%
Cc1cccc2sc(NNC(=O)c3ccc(S(=O)(=O)N4CCCC(C)C4)cc3)nc12 (stereo not drawn)	-12	-3%	3.2µM*	3.5µM*	-56%
CC1=C(SCc2ccccc2)C(=O)c2ccccc2C1=O	1	15%	nt	nt	-73%
SMILES	Giardia kill	ERG Ets-DNA blk	Gal4-VP16 FLuc	RORgamma inh	a7 integrin act
Cc1ccc(-c2nc(CS(=O)CC(=O)NCc3ccc(Cl)cc3)c(C)o2)cc1 (stereo not drawn)	15	-7%	0%	13µM*	-4%
COc1ccc(NC(=O)c2c(NC(=O)CNCc3ccco3)sc3c2CCC3)cc1	-9	1%	?	-73%	-5%
Cc1cccc(C(=O)NC2(C(F)(F)F)N=C(c3ccccc3)N(C3CCCCC3)C2=O)c1 (stereo not drawn)	nt	0%	nt	nt	nt
O=C(Cn1cc(/C=N/NC(=O)c2cccc3ccccc23)c2ccccc21)Nc1ccc(F)cc1	0	-21%	-8%	0%	-17%
COc1ccc(Br)cc1/C=C/C(=O)Nc1ccc2ccccc2c1	10	-2%	-9%	36%	16%
COc1cc(OC)c(NC(=O)Nc2c(C)n(C)n(-c3ccccc3)c2=O)cc1Cl	nt	-3%	nt	nt	nt
CC(=O)O[C@]1(C(C)=O)CC[C@H]2[C@@H]3C[C@H](C)C4=CC(=O)CC[C@]4(C)[C@H]3CC[C@@]21C	-9	25µM*!	-6%	-34%	nt
COc1ccc(OCc2cccc(C(=O)NN)c2)cc1	-8	-3%	?	14µM*	-15%
Cc1cc(C(=O)Nc2c(C)nc3ccccn3c2=O)ccc1[N+](=O)[O-]	nt	8%	nt	nt	nt
O=C1[C@H]2[C@@H](C(=O)N1c1cccc3ccccc13)C1(C(=O)c3ccccc3C1=O)N1CCC[C@@H]21	-3	-9%	20µM*	-80%	-26%
CC(=O)OCC1OC(C#CC(C)(C)C)C=CC1OC(C)=O (stereo not drawn)	nt	nt	5%[10 µM]	?	nt
CCOC(=O)c1c(NC(=O)/C=C/C(=O)O)sc(C)c1-c1ccc(C)c(C)c1	14	-4%	6%	10µM*	0%
COC(=O)C(C(C)C)N1CC(=O)c2ccccc2S1(=O)=O (stereo not drawn)	-11	nt	-10%	-17%	nt
COc1ccc(C(=O)N2CCC3(CCCN(CC(C)C)C3)CC2)cc1	nt	nt	-5%	-4%	nt
C(=N\Nc1ncnc2ccccc12)/c1ccccc1	-6	11%	1µM*	2.5µM*	-6%
O=C(CCN1C(=O)S/C(=C\c2ccccc2)C1=O)NCCCn1ccnc1	0	4%	4%	21%	24%
COc1cc2ccccc2cc1C(=O)Nc1ccc(Cc2ccncc2)cc1	8	-3%	2%	26%	41%[7.66 µM]
COc1ccccc1NC(=O)N1CCC(c2nc3ccccc3o2)CC1	-15	-5%	-5%[10 µM]	9%	8%
S=C(NCCCN1CCOCC1)NN=C1c2ccccc2-c2ccccc21	nt	nt	nt	nt	-38%
Cc1ccc(OCc2cc(C(=O)N3CCN(CC(=O)NC(C)C)CC3)no2)cn1	-1	-8%	12%	7%	-12%
O=C(CNC(=S)NC(=O)c1ccc(Cl)cc1)c1ccccc1	?	nt	13µM*	10µM*	17%
O=C(N/N=C/c1cc([N+](=O)[O-])ccc1O)c1cccc2ccccc12	nt	nt	2.2µM*	2.8µM*	nt
O=C(Nc1nc(-c2ccncc2)cs1)c1ccco1	9	7%	4%	0%[10 µM]	7%
CCCOc1cccc(C2C(C(=O)c3ccc(C)o3)=C(O)C(=O)N2c2nc(C)c(C(C)=O)s2)c1 (stereo not drawn)	-1	15%	-2%	14µM*	-25%
CC(=O)Nc1ccc(NC(=S)NC(=O)c2ccc(-c3ccccc3)cc2)cc1	-8	11%	nt	nt	2%
O=C(N/N=C/c1ccc(Br)s1)Nc1ccccc1	-5	11%	?	-72%	14%
CCOc1ccc(NC(=O)C(=O)NCCN2CCN(S(=O)(=O)c3ccc(C)cc3)CC2)cc1	2	-1%	-10%	-39%	10%
CCc1ccc(NC(=S)Nc2cccc3cnccc23)cc1	6	2%	?	11µM*	-20%
